Dicer processing = inhibitors of Dicer pre-microRNA processing, primary screen, biochemical, cat-ELCCA, chemiluminescence. actives 6% (n = 47,000). Endoribonuclease Dicer (Homo sapiens), Q9UPY3. AID 1347074, 2019. cat-ELCCA pre-miR-21 Dicer processing; hits give high values. z-score at 25 µM; in the data active = z-score above about 3, passing the limit was not always enough;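 also: plate controls were vehicle for no effect and no enzyme for full effect; higher signal means more uncleaved substrate so more Dicer inhibition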
* hit, by the source's call. The sample as a whole holds a higher share of hits than the screen did.

SMILES	Dicer processing
COc1ccccc1-c1nnc(SCc2ccccc2)o1	0.08
O=C(Nc1ccc(S(=O)(=O)Nc2ncccn2)cc1)c1cc2ccccc2o1	0.46
O=C1OC(Nc2ccccc2Sc2ccc(Cl)cc2[N+](=O)[O-])c2ccccc21 (configuration not stated)	0.08
CS(=O)(=O)Nc1nc2n(n1)C(c1ccc(F)cc1)C=C(c1ccc(Cl)cc1)N2 (configuration not stated)	2.4
Cc1nc(C)c(C(=O)NNC(=O)c2ccc(C(F)(F)F)cc2)s1	-0.39
COc1ccc(Br)c(C(=O)/C(C#N)=C/c2ccc(N(C)C)cc2)c1	6.2*
CCCc1nnc(N2C(=O)c3oc4ccc(F)cc4c(=O)c3C2c2ccc(OCC)cc2)s1 (configuration not stated)	-1
COC(=O)c1c(C)nc(C)c2c(=O)oc3ccccc3c12	0.08
COc1ccc(-c2c(N)n(-c3ccccc3)c(=O)c3cc([N+](=O)[O-])ccc23)cc1OC	3.4*
CC(C)(C)c1cc(NC(=S)NC(=O)c2ccccc2)n[nH]1	0
CSc1cccc(NC(=O)c2sc3nc(C)cc(C)c3c2N)c1	-0.06
Cc1cccc(-c2nc3n(n2)C(c2ccc(O)cc2)C2=C(CCCC2=O)N3)c1 (configuration not stated)	0.2
CN(C)CCN1C(=O)C(=O)c2ccccc21	-1.5
Cn1c(-c2ccc(Cl)cc2)cnc1NCc1ccc(F)cc1F	3.3*
C=CCn1c(C(C)Oc2ccccc2-c2ccccc2)n[nH]c1=S (configuration not stated)	0.1
COc1ccc(C2Nc3ccccc3NC3=C2C(=O)CC(c2ccccc2)C3)c(OC)c1 (configuration not stated)	1.7
COc1ccc(CNCc2cc(F)ccc2F)cc1OC	-3.6
COC(=O)CCSc1nc2c(c(=O)[nH]1)C(C)(C1CCCCC1)Cc1ccccc1-2 (configuration not stated)	3.7*
Cn1cnnc1SCCC(=O)Nc1ccccc1	-0.17
O=C(O)CSC1(SCC(=O)O)CCCCCC1	2.3
COc1ccc(-c2nc3c4c5c(sc4ncn3n2)CCCC5)cc1	0.04
CCn1c(CN2c3ccccc3Sc3ccccc32)n[nH]c1=S	0.6
Cc1ccc(NC(=S)Nc2ccc(C)c(C)c2)cc1C	-0.26
CN1CCN(C(=O)c2cnn3c(C(F)(F)F)cc(-c4ccco4)nc23)CC1	1.1
Cc1ccc(Cn2c(Oc3ccc(Cl)cc3Cl)nc3c2c(=O)n(C)c(=O)n3C)cc1	-1.6
SMILES	Dicer processing
O=C(CCCO)CC(=O)c1ccc(F)cc1	0.83
C/C(=N\N=C(/C)c1ccccc1)c1ccccc1	0.22
COC(=O)C1=NNC2(C)C(=O)N(c3ccccc3Cl)C(=O)C12 (configuration not stated)	0.9
Clc1ccc(CSC2=NCN(Cc3ccccc3)CN2)cc1	-0.52
COC(=O)C1=C(C(=O)c2ccc(C)cc2)C(c2ccccc2OC)n2nnnc2N1 (configuration not stated)	0.5
CC(=S)c1ncc(C(F)(F)F)cc1N(C)C	0.64
CC(Oc1ccccc1F)C(=O)Nc1nc2ccc(S(C)(=O)=O)cc2s1 (configuration not stated)	-0.69
CCc1ccc(C2c3c(oc4ccc(C)cc4c3=O)C(=O)N2CCCN2CCOCC2)cc1 (configuration not stated)	0.43
COc1ccc(-n2c(C)c([N+](=O)[O-])c3ccc(O)c(CN4CCCCC4)c32)cc1	3.5*
CCOCCOC(=O)C1=C(C)NC2=C(C(=O)CC(c3cccs3)C2)C1c1ccccc1OCC (configuration not stated)	1.6
O=C(COC(=O)c1cc2ccccc2cc1OC(=O)c1ccc(Cl)cc1)c1ccc(Cl)cc1	1
Cc1sc2nc(SCCCC(=O)NCCO)nc(N)c2c1C	2.9
O=C1SC(Nc2cccc(Cl)c2)C(=O)N1c1ccccc1 (configuration not stated)	0.86
Cc1ccc2nc(CCCC(=O)O)[nH]c2c1	3.6*
COC(=O)c1sccc1Oc1ccc(C(F)(F)F)cc1NC(=O)c1cnn(-c2ccc([N+](=O)[O-])cc2)c1C(F)(F)F	4*
O=C1c2ccccc2C(=O)c2c(NCCc3ccc(O)cc3)ccc(NCCc3ccc(O)cc3)c21	-1.4
COc1ccc(COC(=O)C2=C(C)NC3=C(C(=O)CC(C)(C)C3)C2c2ccncc2)cc1 (configuration not stated)	1.3
Cc1nc2ccccn2c1C(=O)NNS(=O)(=O)c1sc2ccc(Cl)cc2c1C	-0.07
Cc1cccc(Oc2coc3cc(OC(=O)c4ccncc4)ccc3c2=O)c1	28*
Cc1ccc(S(=O)(=O)NC(=O)Nc2cc(C)on2)cc1	-0.09
Cc1onc(-c2c(Cl)cccc2Cl)c1CSC(=S)N(C)C	6.6*
COc1ccccc1CNc1nc2ccccc2n1C	3.8*
O=c1oc(-c2ccc([N+](=O)[O-])cc2)nc2c(Br)cc(Br)cc12	-0.9
COc1cccc(C2Nc3ccccc3NC3=C2C(=O)CC(c2cccs2)C3)c1 (configuration not stated)	3.4*
Cn1c(=O)c2c(nc(NCCN)n2Cc2ccc(F)cc2)n(C)c1=O	1.3
SMILES	Dicer processing
COc1ccc(NC(=O)c2c(NC(=O)c3ccco3)sc3c2CCC3)cc1	3.3*
Oc1ccccc1C1=NN2C(C1)c1ccccc1OC2c1cccs1 (configuration not stated)	6.8
CN1C(=O)C(O)(CC(=O)c2cccc(Br)c2)c2ccccc21 (configuration not stated)	2.5
CCc1ccc(NCN2C(=O)c3ccccc3C2=O)cc1	2.7
O=C(c1cc(-c2ccccc2)nc2ccccc12)N1CCOCC1	1.5
CCc1ccc(C2c3c(oc4ccccc4c3=O)C(=O)N2c2ccccn2)cc1 (configuration not stated)	2
Fc1ccc(OCc2nnc3n2N=C(c2ccc(Br)cc2)CS3)cc1	-1
CCOC(=O)c1ccc(-n2c(C)c3c(OC)cccc(=O)c3c2C)cc1	3.8*
CCCCCCCCC(=O)Nc1nc2c(s1)CCc1cc(OC)ccc1-2	-0.7
O=C1CSC(=S)N1CCc1ccc(Cl)cc1	-1.2
N#Cc1c(S/C=C(\O)c2cc3ccccc3o2)nc2c(c1C(F)(F)F)CCCC2	0.86
Cn1nc(C(F)(F)F)c2cc(-c3nc(-c4cc(C(F)(F)F)cc(C(F)(F)F)c4)no3)sc21	-0.45
CNS(=O)(=O)c1cc2c(c([N+](=O)[O-])c1)-c1c(cc(S(=O)(=O)NC)cc1[N+](=O)[O-])C2=O	0.91
Cc1ccc(-c2cc(C(F)(F)F)n3ncc(C(=O)Nc4ccc5c(c4)OCO5)c3n2)cc1	-0.12
Cc1ccc(-c2cnc3c(-c4ccccc4)cnn3c2N)cc1	1.8
CSCCC1Oc2ccccc2C2CC(c3cc(C)ccc3O)=NN12 (configuration not stated)	0.58
CCOC(=O)c1c(C)oc2ccc(OC)cc12	2.2
CCc1[nH]nc2c1C(c1cc(OC)ccc1OC)C(C#N)=C(N)O2 (configuration not stated)	-0.73
NNC(=O)CNC(=O)c1ccc(Br)cc1	4.8*
O=C(O)c1ccccc1S(=O)c1ccccc1CCO (configuration not stated)	-0.81
COc1cccc(N2CCn3c2nc2c3c(=O)n(CC(=O)O)c(=O)n2C)c1	1.5
COc1ccc(S(=O)(=O)n2cnc3cc(C)c(C)cc32)c2ccccc12	9.2
Oc1ccccc1C1=NN2C(C1)c1ccccc1OC2c1ccncc1 (configuration not stated)	1.9
COc1ccc(C2/C(=C(\O)c3ccccc3)C(=O)C(=O)N2c2cccc(Cl)c2)cc1OC (configuration not stated)	-0.08
O=C1c2ccccc2-c2c(NCCc3ccccc3)c(=O)[nH]c3cccc1c23	1.9
SMILES	Dicer processing
CCN1CCN(Cc2ccc3cccnc3c2O)CC1	-1.2
O=C(CC1(O)C(=O)Nc2ccccc21)c1ccco1 (configuration not stated)	1.4
CCOC(=O)c1ccc2nc(C)c(C)nc2c1	4.8*
CCOC(=O)N1CCN(S(=O)(=O)c2ccc(Cl)cc2)CC1	2.9
COC(=O)c1c(NC(=O)c2ccccc2C(=O)O)sc2c1CCC2	3.1*
COc1ccc(SCCC(=O)NNS(=O)(=O)c2ccc(-c3ccccn3)s2)cc1	-1.7
Cc1cc(C)c(S(=O)(=O)Nc2cccc3ccc(C)nc23)c(C)c1	-0.95
